{
  "source": "PubChem BioAssay AID504339",
  "about": "(National Center for Advancing Translational Sciences (NCATS), 2011)",
  "note": "Out of some 390,000 compounds screened, about 17,000 (4.4%) were called active. Not shown: some 8% with an inconclusive outcome. The list comes from a sample in which actives are over-represented; it also holds similar structures and randomly drawn compounds. Values without a mark were called inactive. Calls come from the whole dose curve; as a rule, active = well fitted inhibition curve with a large enough effect; inconclusive = small, poorly fitted or top-dose-only effect; inactive = no such curve, though single readings can be large or run the other way. % is set by controls: 0 for no effect and ±100 for the full control effect; potency is the fitted concentration of half-maximal effect.",
  "data": [
    {"molecular_target": "Lysine-specific demethylase 4A (Homo sapiens) (UniProt O75164)", "sequence (O75164 whole entry, looked up, the tested form may be a part)": "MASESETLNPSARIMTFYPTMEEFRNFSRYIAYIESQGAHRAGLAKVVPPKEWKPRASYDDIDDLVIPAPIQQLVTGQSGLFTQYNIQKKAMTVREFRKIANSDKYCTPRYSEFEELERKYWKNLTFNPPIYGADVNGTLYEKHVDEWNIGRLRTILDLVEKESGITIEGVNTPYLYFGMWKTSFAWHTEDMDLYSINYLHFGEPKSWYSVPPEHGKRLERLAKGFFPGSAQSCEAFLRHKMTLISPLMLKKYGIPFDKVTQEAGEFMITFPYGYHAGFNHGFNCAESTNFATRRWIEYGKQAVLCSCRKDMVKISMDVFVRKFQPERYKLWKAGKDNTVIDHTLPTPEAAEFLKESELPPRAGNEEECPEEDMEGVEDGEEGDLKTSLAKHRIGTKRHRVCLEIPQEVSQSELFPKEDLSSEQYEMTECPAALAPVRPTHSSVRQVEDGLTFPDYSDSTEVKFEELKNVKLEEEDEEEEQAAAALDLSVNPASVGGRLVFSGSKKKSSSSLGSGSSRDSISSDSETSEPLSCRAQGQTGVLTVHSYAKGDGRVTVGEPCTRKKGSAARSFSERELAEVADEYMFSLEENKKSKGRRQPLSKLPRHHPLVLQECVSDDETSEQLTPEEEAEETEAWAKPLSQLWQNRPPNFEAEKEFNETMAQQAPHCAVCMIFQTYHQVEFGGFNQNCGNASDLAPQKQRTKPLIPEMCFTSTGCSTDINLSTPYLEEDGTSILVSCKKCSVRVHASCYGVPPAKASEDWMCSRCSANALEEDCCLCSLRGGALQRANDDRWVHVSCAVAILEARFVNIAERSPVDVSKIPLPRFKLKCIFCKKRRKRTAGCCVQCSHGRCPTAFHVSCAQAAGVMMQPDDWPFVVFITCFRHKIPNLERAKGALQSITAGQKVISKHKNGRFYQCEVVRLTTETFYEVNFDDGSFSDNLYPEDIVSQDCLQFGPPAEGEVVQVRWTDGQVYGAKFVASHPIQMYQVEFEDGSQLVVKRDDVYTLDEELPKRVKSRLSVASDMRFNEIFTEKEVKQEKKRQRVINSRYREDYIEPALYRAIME", "assay": "qHTS Assay for Inhibitors of JMJD2A-Tudor Domain; note: nearly all actives have a fitted effect of over 50% in size", "details": "AlphaScreen JMJD2A-Tudor / H3K4me3 peptide binding; series mostly up to 114 µM; activity change, negative = inhibition: at the top concentration", "units": {"activity change, negative = inhibition": "%"}, "values": [
      {"smiles": "CCC1CCCCN1C(=O)Cn1c(=O)n(CCCCCC(=O)NCc2ccccc2)c(=O)c2sccc21", "note": "(stereo unspecified)", "activity change, negative = inhibition": -13},
      {"smiles": "COc1ccc(N2CCN(C(=O)C3CCN(S(=O)(=O)c4ccc(C)cc4)CC3)CC2)cc1", "Potency": "39.8 µM (active)"},
      {"smiles": "COc1ccccc1NC(=O)c1sc2nc(C)c(C(=O)Nc3ccc(Cl)cc3)c(-c3ccc(Br)cc3)c2c1N", "activity change, negative = inhibition": -2.39},
      {"smiles": "CCn1c(SCC(=O)Nc2nccs2)nnc1-c1ccncc1", "activity change, negative = inhibition": -7.95},
      {"smiles": "COc1ccc(-c2nn(-c3ccccc3)cc2/C=C2/SC(=S)N(CCCC(=O)O)C2=O)c(C)c1", "Potency": "44.7 µM (active)"},
      {"smiles": "COc1ccc(C/C(N)=N/OC(=O)c2ccco2)cc1OC", "Potency": "44.7 µM (active)"},
      {"smiles": "CCCCOc1ccc(CN2C(=O)C(=O)c3cc(Br)cc(C)c32)cc1OC", "Potency": "14.1 µM (active)"},
      {"smiles": "COc1cc(/C=C/C(=O)OCC(=O)NC(=O)NCc2ccccc2)ccc1OCC#N", "activity change, negative = inhibition": -14.3},
      {"smiles": "CN1CCOc2cc(S(=O)(=O)N3CCN(S(=O)(=O)c4c(F)cccc4F)CC3)cnc21", "activity change, negative = inhibition": -4.11},
      {"smiles": "Cc1nn(-c2ccc(N3CCCCC3)nn2)c(C)c1CCC(=O)NCc1ccccc1F", "activity change, negative = inhibition": -25},
      {"smiles": "O=C(COc1ccccc1[N+](=O)[O-])N/N=C/c1ccc[nH]1", "activity change, negative = inhibition": -25.3},
      {"smiles": "CCn1c(SCC(=O)Nc2ccc3c(c2)OCCO3)nnc1-c1ccncc1", "activity change, negative = inhibition": -9.15},
      {"smiles": "COc1ccc(-n2c(SCC(=O)Nc3ccc(Cl)c(C)c3)nc3n[nH]c(C)c3c2=N)cc1", "activity change, negative = inhibition": -14},
      {"smiles": "COc1ccc(-n2nnc(-c3nsc(NC(=O)c4ccc(C)c(C)c4)n3)c2C)cc1Cl", "activity change, negative = inhibition": -11.7},
      {"smiles": "O=C(CN1CCOCC1)Nc1ccccc1", "activity change, negative = inhibition": -10.5},
      {"smiles": "COc1ccc(CNC(=O)Cc2coc3ccc(C(C)C)cc23)cc1", "activity change, negative = inhibition": -7.64},
      {"smiles": "CCOC(=O)c1ccc(NC(=O)C2CC(=O)NC(=Nc3ccc(C)c(C)c3)S2)cc1", "note": "(stereo unspecified)", "activity change, negative = inhibition": -19.7},
      {"smiles": "O=C(CNCCC1=CCCCC1)Nc1ccccc1N1CCCCCC1", "Potency": "56.2 µM (active)"},
      {"smiles": "CCN(CC(=O)NC1CCS(=O)(=O)C1)c1nc(-c2cccnc2)nc2ccccc12", "note": "(stereo unspecified)", "activity change, negative = inhibition": -15},
      {"smiles": "O=C(NC1CCN(C(=S)Nc2ccc(Cl)cc2)CC1)C1CCCCC1", "activity change, negative = inhibition": -8.8},
      {"smiles": "O=C1c2ccccc2C(=O)N1c1ccc(S(=O)(=O)N2CCOCC2)c2ccccc12", "activity change, negative = inhibition": -10.6},
      {"smiles": "CC(C)c1ccc(Cn2c(COc3ccccc3)nc3ccccc32)cc1", "activity change, negative = inhibition": 38.1},
      {"smiles": "CCOC(=O)Cc1ccc(NC(=O)Nc2c[nH]c(=O)[nH]c2=O)cc1", "activity change, negative = inhibition": -8.28},
      {"smiles": "Cn1nnc(NC(=S)NC(=O)c2ccccc2)n1", "Potency": "5.01 µM (active)"},
      {"smiles": "Cc1cc(C)cc(-n2ccnc2SCC(=O)Nc2nc3ccccc3s2)c1", "activity change, negative = inhibition": -9.68},
      {"smiles": "Cn1c(=O)n(Cc2c(F)cccc2Cl)c(=O)c2c1nc1n2CCN1c1ccc(F)cc1", "activity change, negative = inhibition": -7.24},
      {"smiles": "COc1cccc(Cn2c(SCc3ccc(C(=O)N4CCC(C)CC4)cc3)nc3ccncc32)c1", "Potency": "5.62 µM (active)"},
      {"smiles": "O=C(NCCc1ccccc1)c1ccc2c(c1)N(Cc1ccc(F)cc1)C(=O)c1ccccc1S2(=O)=O", "activity change, negative = inhibition": -2.36},
      {"smiles": "CSc1ccc(C2C(C(=O)Nc3ccccc3)=C(C)Nc3nc4ccccc4n32)cc1", "note": "(stereo unspecified)", "activity change, negative = inhibition": -12.3},
      {"smiles": "O=C(OCN1C(=O)c2ccccc2C1=O)/C(=C\\c1ccco1)NC(=O)c1ccccc1", "activity change, negative = inhibition": -32.4},
      {"smiles": "O=C(c1ccc(C(F)(F)F)cc1)N1CCC(c2nc(-c3ccc(S(=O)(=O)N4CCCC4)cc3)no2)CC1", "activity change, negative = inhibition": -23.6},
      {"smiles": "Cc1ccc(-c2nnc(SCc3ccccc3C)o2)cc1", "activity change, negative = inhibition": 150},
      {"smiles": "Cc1ccccc1CSc1nnc(-c2ccccn2)n1N", "Potency": "31.6 µM (active)"},
      {"smiles": "Cc1cccc(N2CCN(C(=O)Cn3ncc4c5ccccc5n(C)c4c3=O)CC2C)c1", "note": "(stereo unspecified)", "activity change, negative = inhibition": 0.336},
      {"smiles": "Cc1c(NC(=O)CCCOc2ccccc2)cccc1[N+](=O)[O-]", "activity change, negative = inhibition": -23.9},
      {"smiles": "O=C(C1CC1)N1CCc2cc(Br)cc(S(=O)(=O)N3CCN(c4ccccc4F)CC3)c21", "activity change, negative = inhibition": -11.6},
      {"smiles": "CCN(CC)c1ccc(/C=N/Nc2nc(C)cc(C)n2)c(O)c1", "Potency": "50.1 µM (active)"},
      {"smiles": "CCn1c(SCC(=O)NC2CCCC2)nnc1-c1ccoc1C", "activity change, negative = inhibition": -11},
      {"smiles": "COc1ccc(C2CC(=O)Nc3c2c(=O)nc2c(C)cccn32)cc1OC", "note": "(stereo unspecified)", "activity change, negative = inhibition": -18.9},
      {"smiles": "COc1ccccc1NC(=S)N1CCN(C(c2ccccc2)c2ccccc2)CC1", "activity change, negative = inhibition": -21.7},
      {"smiles": "Cc1ccc(CN(C(=O)COc2ccc(Cl)cc2C)C2CCS(=O)(=O)C2)o1", "note": "(stereo unspecified)", "Potency": "11.2 µM (active)"},
      {"smiles": "CCC(=O)N1CCc2cc(S(=O)(=O)NCCC(=O)Nc3cccc(C)c3C)ccc21", "activity change, negative = inhibition": -12},
      {"smiles": "Cc1ccc(S(=O)(=O)N2CC(=O)Nc3ccccc32)cc1C", "activity change, negative = inhibition": -9.3},
      {"smiles": "Cc1cc(C)c(NC(=O)CN2CCCCCC2)c(C)c1", "activity change, negative = inhibition": -11.4},
      {"smiles": "COc1cccc(-c2nn(-c3ccccc3)cc2/C=C(\\C#N)C(=O)NCCCn2ccnc2)c1", "Potency": "44.7 µM (active)"},
      {"smiles": "CC(C)n1c(-c2cccs2)nc2ccccc21", "activity change, negative = inhibition": -9.38},
      {"smiles": "CCCn1c(C)cc(-c2csc(NC(=O)CCc3nc4ccccc4c(=O)[nH]3)n2)c1C", "activity change, negative = inhibition": -14.5},
      {"smiles": "Oc1c(C(c2ccc(F)cc2)N2CCN(Cc3ccccc3)CC2)sc2nc(-c3ccco3)nn12", "note": "(stereo unspecified)", "activity change, negative = inhibition": -35.1},
      {"smiles": "CCn1c(C)nc2c1C(=O)c1ccccc1C2=O", "activity change, negative = inhibition": -13.7},
      {"smiles": "Cc1cc(OCC(=O)Nc2ncn[nH]2)c(C)c(C)c1Br", "activity change, negative = inhibition": -7.56},
      {"smiles": "CCOC(=O)c1cc2c(=O)n3ccccc3nc2n(CC2CCCO2)c1=NC(=O)c1ccc(C(C)(C)C)cc1", "note": "(stereo unspecified)", "activity change, negative = inhibition": 7.85}
    ]}
  ]
}
